# Sampled rows, rich in hits. Any-hit rate of the full collection: about 17%.
# HT1080-NT tox – kills 2HG-producing HT-1080-NT fibrosarcoma cells; HT-1080-NT fibrosarcoma viability, CellTiter-Glo ATP luminescence, 48 h; Potency, µM (titrated, usually from 46.1 µM), inactives show at the top dose activity, negative = less viability, most hits filed as cytotoxic; 360,000 compounds, 1.6% hits; AID 686970;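 also: NT is the 2HG producing partner of a matched IDH1 knockdown line; 0% = DMSO-treated cells and -100% = media-only wells without cells; nearly all actives have a fitted effect of over 55% in size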
#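 Toxicity toward the 2HG-producing NT line was scored as %Activity, normalised to DMSO and no-cell wells, from CellTiter-Glo luminescence after 48 hours' treatment.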
# TGFb inhibitor – blocks TGF-b signaling | Potency, µM (highest dose often 46.1 µM), for inactives: at the highest dose activity, negative = inhibition, actives largely listed as inhibitors | 410,000 compounds, 1.2% hits | HepG2 CAGA-GFP TGF-b/SMAD3 reporter, GFP fluorescence, 18 h; TGF-beta stimulated, 500 pg/mL final; also: % is scaled to controls: 0 for no effect and ±100 for the full control effect; nearly all actives have a fitted effect of over 65% in size
#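 Using HEPG2 CAGA-GFP reporter cells at 1000 cells/well, we pinned test compounds, stimulated with recombinant TGF-beta (500 pg/mL final) and measured total well GFP after 18 h.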
# TDP1 cell noCPT – qHTS for Inhibitors of human tyrosyl-DNA phosphodiesterase 1 (TDP1): qHTS in cells in absence of CPT; DT40 Tdp1-/- hTDP1 cells, no CPT, ATP luminescence, 48 h; AID 686978, 2013; Potency, µM (doses to about 46.2 µM), for the others: at the top dose activity change, negative = growth inhibition, usual class: inhibitors; 420,000 compounds, 15% hits; also: % is scaled to controls: 0 for no effect and ±100 for the full control effect; nearly all actives have a fitted effect of over 55% in size
#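 Compound effects on proliferation are scored in DT40 Tdp1-/-;hTDP1 cells in the absence of CPT. ATP levels (CellTiter-Glo luminescence) are recorded after a ≥48 hr, 37 °C incubation.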
# HT1080 IDH1KD tx – kills HT-1080 cells with IDH1 knockdown; Potency, µM (doses to about 46.1 µM), inactives show at the highest dose activity, negative = toxicity, usual class: cytotoxic; 360,000 compounds, 2% hits; HT-1080 IDH1 knockdown viability, ATP luminescence, 48 h;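 also: 0% = DMSO wells and -100% = cell-free medium wells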
#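 Assay cells: HT-1080 with IDH1 knockdown, 750 per well, RPMI/5% FBS. Exposure: 48 h at 37 °C following 2 h pre-incubation. Read: CellTiter-Glo luminescence; fitted concentration-response, curve class assigned.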
# HepG2 tox – kills HepG2 cells in TGF-b inhibitor counter-screen; HepG2 CAGA-GFP viability, ATP luminescence, 18 h; Potency, µM (titrated, usually from 46.1 µM), for inactives: at the top dose activity change, negative = cytotoxicity, most hits filed as cytotoxic; 410,000 compounds, 0.76% hits; AID 588856
#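 HepG2 CAGA-GFP cells (1000/well, DMEM with 1% FBS) received compound, then TGF-beta at 500 pg/mL final, and were incubated 18 hours at 37 degrees C. Viability was read by CellTiter-Glo luminescence. Media-only wells were set as complete cell-killing and DMSO as no toxicity.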
# DT40 TDP1 CPT – growth inhibition of DT40 Tdp1-/-;hTDP1 cells with camptothecin (screen for TDP1 inhibitors); chicken DT40 Tdp1-/-;hTDP1 cells + 20 nM CPT, ATP luminescence, 48 h; Potency, µM (doses to about 46.2 µM), inactives show at the top dose activity change, negative = growth inhibition, hits mostly inhibitors; 420,000 compounds, 12% hits; AID 686979; also: % is scaled to controls: 0 for no effect and ±100 for the full control effect; nearly all actives have a fitted effect of over 55% in size
#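 Chicken DT40 Tdp1-/- cells stably complemented with human TDP1 were seeded at 400 cells/well in medium containing 20 nM camptothecin, exposed to pin-transferred compounds, and grown at 37 °C for at least 48 hr. Viability was read as ATP luminescence.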
# An asterisk follows results filed as active; ? = inconclusive; . = no result given; ! = not active in a repeat; [ ] = remark or other dose. Calls follow the shape of the dose curve; as a rule, active = well fitted curve in the direction sought with a large enough effect; inconclusive = small, poorly fitted or top-dose-only effect, or another doubt; inactive = no such curve, though single readings can be large; an effect the other way counts as inactive or inconclusive. Potency is read from the fitted curve at half-maximal effect.
SMILES,HT1080-NT tox,TGFb inhibitor,TDP1 cell noCPT,HT1080 IDH1KD tx,HepG2 tox,DT40 TDP1 CPT
COc1cc(-c2nnn(Cc3ccccc3C)n2)cc(OC)c1OC,-4%,1%,21µM*,0%,-17%,?
O=C1CCCc2cc(S(=O)(=O)NCC3CCC(C(=O)Nc4ccccc4F)CC3)ccc2N1 (stereo not drawn),.,-25%,?,.,-11%,?
Cc1ccn2c(C(=O)CSc3ccccc3)c(C)nc2c1,15%,-19%,8.2µM*,-1%,-22%,8.2µM*
CCC(=O)NCC(c1cccs1)N1CCOCC1 (stereo not drawn),1%,24%,-11%,8%[9.24 µM],5%,?
COc1ccc(C#Cc2cccc(-c3nc(C(=O)N4CCN(C)CC4)cc4c3[C@H](CCO)N(S(=O)C(C)(C)C)C4)c2)cc1OC (stereo partly drawn),28%,?,-21%,-1%,-20%,-29%
Cc1ccc2oc(=O)c3cc(C(=O)NCCN4CCN(C)CC4)sc3c2c1,8%,-3%,?,27%,-17%,23µM*
COc1ccccc1CN1CCN(C(CC(C)C)c2nnnn2Cc2cccs2)CC1 (stereo not drawn),-8%,0%,?,-2%,-24%,18µM*
COc1cc2ccccc2cc1C(=O)N/N=C/c1cccs1,?,-16%,1.8µM*,4.1µM*,3%,2.3µM*
CCCNC(=O)c1ccccc1NC(=O)Cc1ccc(OC)c(S(=O)(=O)N2CCOCC2)c1,9%,3%,-27%,-5%,-13%,1%
Cc1cc(C)n(-c2ccc(C(=O)Nc3cccc([N+](=O)[O-])c3)cc2)n1,?,3%,?,-14%,-22%,-23%
C[C@@H]1CN([C@@H](C)CO)S(=O)(=O)c2ccc(Br)cc2O[C@H]1CN(C)C(=O)Nc1ccc(C(F)(F)F)cc1,?,?,?,?,16%,?
COc1ccc(N2CCN(C(c3cccs3)C(C)NC(=O)C(=O)N3CCCC3)CC2)cc1 (stereo not drawn),24%,0%,?,5%,1%,16µM*
O=C(CCl)Nc1cccc2ncccc12,?,14%,9.2µM*,?,-27%,8.2µM*
NC(N)=NC(=O)c1nc(Cl)c(N2CCCCCC2)nc1N,?,2%,7.1µM*,?,2%,7.1µM*
N#CCCn1cc(C=C(C#N)C#N)c(-c2ccc(-c3ccccc3)cc2)n1,11%,-13%,?,0%,-4%,?
Cc1cc(Oc2ccccc2)nc(-c2ccccc2)n1,-1%,0%,-11%,0%,0%,-27%
O=C(Nc1cccc(S(=O)(=O)N2CCCC2)c1)[C@H]1C[C@H](O)[C@@H](CO)O1,25%,11%,-11%,11%,0%,-24%
O=C(O)c1ccc(Cl)c(NC(=S)NC(=O)c2ccccc2[N+](=O)[O-])c1,14%,12%,12%,14%,9%,-3%
O=C(Cn1c(=O)oc2cc(S(=O)(=O)N3CCCCCC3)ccc21)Nc1cccc(C(F)(F)F)c1,.,-3%,9.2µM*,.,-25%,8.2µM*
COC(=O)c1cc(S(=O)(=O)NCc2ccccc2)c[nH]1,0%,3%,-9%,6%,-1%,-10%
C/C(=N\Nc1nc2ccccc2[nH]1)c1ccc2c(c1)OCCO2,-28%,-20%,?,?,0%,?
CC(C)c1ccc(OCC(=O)NNC(=S)NC(=O)C2CC2)cc1,?,-17%,15µM*,?,-25%,?
CC(C)(CNC(=O)c1cccc(S(=O)(=O)N2CCCCC2)c1)N1CCOCC1,7%,-5%,-4%,-5%,-1%,-4%
Cc1ccc2c(=O)cc(C(=O)Nc3sc4c(c3C(=O)NCC3CCCO3)CCC4)oc2c1 (stereo not drawn),.,?,-16%,.,-26%,-15%
Cc1cccc(OCC(O)Cn2c(=N)n(CCN3CCCCC3)c3ccccc32)c1 (stereo not drawn),10µM*,?,13µM*,11µM*,11µM*!,12µM*
SMILES,HT1080-NT tox,TGFb inhibitor,TDP1 cell noCPT,HT1080 IDH1KD tx,HepG2 tox,DT40 TDP1 CPT
COc1ccccc1N1CCN(c2ncnc3c2c(-c2ccccc2)cn3-c2cccc(Cl)c2)CC1,.,-2%,?,.,-9%,?
CCOc1ccc(NC(=S)NC(=O)c2ccco2)cc1,15%,-15%,29µM*,7%,-10%,-26%
CCCOc1ccccc1OCC(=O)Nc1cc(Cl)ccc1-n1cncn1,-7%,0%,?,-17%,-3%,?
Cc1ccccc1CN(c1ccc(C(=O)N/N=C/c2ccc(OCC(N)=O)cc2)cc1)S(C)(=O)=O,-13%,2%,8%,-8%,-9%,-17%
CCCc1cc(=O)oc2c(C)c(OCC(=O)NCCCN3CCOCC3)ccc12,0%,3%,-3%,-4%,-9%,0%
CC1=C(C(=O)OCC2CCCCC2)C(c2ccc(Cl)cc2)CC(=O)N1 (stereo not drawn),.,?,?,.,13µM*,?
S=C(NN=C(c1ccccc1)c1ccccn1)N(Cc1ccccn1)Cc1ccccn1,16µM*,?,0.15µM*,8.2µM*,-85%,0.15µM*
COc1ccc(-c2ccc(CN3C(C(C)C)C(=O)N(Cc4cn(CCC5OCCCO5)nn4)CCS3(=O)=O)cc2)cn1 (stereo not drawn),4%,2%,21µM*,6%,-12%,15µM*

# Screening data (PubChem BioAssay)
